# Sampled rows, rich in hits. Any-hit rate of the full collection: about 2.1%.
# DUSP3 inh = inhibitors of human VHR1 phosphatase (DUSP3); P51452; 0.52% of 290,000 active; inhibition, % at 13.3 µM; recombinant VHR phosphatase, pNPP absorbance; AID 1654; in the data active = inhibition above about 50%
# Target sequence (P51452 whole entry, looked up): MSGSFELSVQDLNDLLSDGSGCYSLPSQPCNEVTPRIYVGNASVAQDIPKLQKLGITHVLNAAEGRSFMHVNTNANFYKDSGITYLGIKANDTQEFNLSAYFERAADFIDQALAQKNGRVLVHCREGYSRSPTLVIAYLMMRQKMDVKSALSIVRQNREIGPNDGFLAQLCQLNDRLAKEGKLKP
# BJeLR lethal = BJeLR cell viability loss | BJeLR (HRASV12) viability, CellTiter-Glo ATP luminescence, 48 h | inhibition, % (test concentration not listed) | 0.17% of 300,000 active | AID 1554; in the data active = inhibition above about 50%; inconclusive = no clear call, values can overlap the other calls
# PrP 5UTR inh = suppresses PrP 5' UTR mRNA reporter expression | AID 488862 | inhibition, % (test concentration not listed) | 0.35% of 340,000 active | cell-based PrP 5' UTR mRNA reporter, plate reader; in the data active = inhibition above about 52%
# PrPC TRFRET = cell surface PrPC inhibition, primary TR-FRET screen; P04156; TR-FRET read-out; inhibition, % at 13.8 µM; 0.43% of 370,000 active; AID 720596; in the data active = inhibition above about 24%
# MazEF act = increases E. coli MazEF RNase cleavage of RNA; P0AE70; activation, % at 20 µM; AID 504720; 0.32% of 350,000 active; FAM/BHQ RNA-DNA oligo cleavage fluorescence, 5 h; in the data active = activation above about 50%
# Target sequence (P0AE70 whole entry, looked up): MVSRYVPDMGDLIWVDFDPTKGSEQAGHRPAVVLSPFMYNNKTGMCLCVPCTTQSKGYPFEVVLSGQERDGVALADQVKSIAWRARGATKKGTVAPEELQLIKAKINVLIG
# PfHsp40 rescue = rescue of PfHsp40-mediated yeast toxicity. 0.68% of 340,000 active. AID 504582. S. cerevisiae expressing PfHsp40, growth rescue, ATP luminescence. growth rescue, % at 12.5 µM; in the data active = growth rescue above about 28%, passing the limit was not always enough; inconclusive = no clear call, values can overlap the other calls;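 note: yeast W303a lacking pdr1 and pdr3 grown in galactose medium; growth measured after three days at 30 °C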
# Hits are given with their value; – = inactive; ? = inconclusive; · = not tested or not shown.
SMILES,DUSP3 inh,BJeLR lethal,PrP 5UTR inh,PrPC TRFRET,MazEF act,PfHsp40 rescue
COc1ccc(NC(=O)CN(C)S(=O)(=O)c2ccc3[nH]c(=O)oc3c2)cc1,–,56,–,–,–,–
CCCCNc1ccc2c(c1)OC[C@@H](CC(C)C)NS2(=O)=O,·,·,·,–,·,·
COc1ccc(CNC(=O)Cc2ccc(NC(=O)C3=C(C)OCCS3)cc2)cc1,–,–,–,–,–,–
CCCC(=O)N1CCN(c2ccc(NC(=O)c3cc4ccccc4o3)cc2Cl)CC1,–,–,–,–,–,–
CCCCCc1ccc(NC(=O)O[C@@H]2CC[C@@]34CCCN3C(=O)CCC[C@H]4C2)cc1,·,·,·,–,·,·
Cc1c(Br)c(C(F)(F)F)nn1CC(=O)N(C)C1CCCCC1,–,–,–,–,–,–
COc1ccccc1Nc1nc2ccc(C)cc2cc1C#N,–,–,–,–,78,–
CCOC(=O)CSc1nc2c(sc(=S)n2-c2ccccc2)c(=O)n1-c1ccc(OC)cc1OC,52.6,–,–,–,–,–
Cn1c(=O)c2c(O)cc(=O)n(-c3ccccc3)c2n(C)c1=O,51,–,–,–,–,–
CC(C)c1nc2sc3c(SCCN(C)C)ncnc3c2c2c1CCC2,·,·,–,–,–,–
CC(C)(C)c1cc(CCC(=O)NNC(=S)NC(=O)c2ccccc2)cc(C(C)(C)C)c1O,–,–,–,·,–,508
Cc1ccc(S(=O)(=O)N(C)S(=O)(=O)c2ccc(C#N)cc2)cc1,53,–,·,·,·,·
Cc1ccc(-n2nc3c(=O)n(CC(=O)NCc4ccc(C)o4)nc(C)c3c2C)cc1,53,–,–,–,–,–
COc1ccccc1C(=O)NC(CCSC)C(=O)NNC(=O)c1ccccc1O (stereo not drawn),·,·,–,–,–,98
Cn1cccc1-c1cc(C(=O)N/N=C/c2cc(Br)ccc2O)[nH]n1,–,–,–,–,–,125
Cc1ccc(C(NC(N)=O)c2ccccc2)cc1 (stereo not drawn),–,–,–,–,–,–
CCOC(=O)CSC1=C(C#N)C(c2ccc(Cl)cc2)CC(=O)N1 (stereo not drawn),–,–,–,–,–,–
COC(=O)[C@]12C[C@H](CC(=O)N3CCSCC3)C(=O)N(Cc3cccc4ccccc34)C1=C[C@H](C1CCCC1)O[C@@H]2C,·,·,·,–,·,·
OC(CNCCC1C=Nc2ccccc21)Cn1c2ccc(Cl)cc2c2cc(Cl)ccc21 (stereo not drawn),–,105,–,–,–,–
CC(C)(C)CCN1C[C@@H]2C(CNC(=O)c3cc(Cl)cc(Cl)c3)[C@@H]2C1 (stereo partly drawn),·,·,·,–,·,·
COc1cc2c3nnc(-c4ccccc4)c-3cn(Cc3ccc(F)cc3)c2cc1OC,–,–,–,–,–,–
CCCC(CCC)c1nnc(NC(=O)c2ccco2)s1,60,–,–,–,–,?
O=C(O)c1cc(S(=O)(=O)N2CCN(C(=O)c3ccco3)CC2)c(Cl)cc1Cl,–,–,–,–,–,–
CCc1ccc(N2C(=O)C(Cl)=C(Nc3ccc(C(=O)N4CCCC4)cc3)C2=O)cc1,·,·,–,·,–,–
O=C(O)C(Cc1c[nH]c2ccccc12)N1Cc2ccccc2C1=O (stereo not drawn),–,–,–,–,–,–
SMILES,DUSP3 inh,BJeLR lethal,PrP 5UTR inh,PrPC TRFRET,MazEF act,PfHsp40 rescue
CCOC(=O)CSC1=C(C#N)C(c2ccc(C)o2)CC(=O)N1 (stereo not drawn),–,–,55,–,–,–
Cc1cccc(C(=O)N=C2SC3CS(=O)(=O)CC3N2c2ccccc2)c1 (stereo not drawn),·,·,–,–,–,–
O=C(NCc1cccnc1)c1sc2ccccc2c1Cl,–,–,–,–,–,–
COc1ccc(NC(=O)N(C)C[C@@H]2Oc3cc(C#CCN(C)C)ccc3S(=O)(=O)N([C@H](C)CO)C[C@H]2C)cc1,·,·,·,–,–,·
C#CCN(CC=C)Cc1ccc(OC)cc1OC,·,·,·,–,·,·
Cc1cccc2c1CCCC2=O,·,·,–,–,–,–
CCNc1ccc(C(=O)OCC)cc1NC(=O)c1cc(S(=O)(=O)N2CCOCC2)ccc1C,–,–,–,–,–,113
Cc1cc(OCC(=O)N2CCC(C(=O)O)CC2)c2c(C)c(C)c(=O)oc2c1,–,–,–,–,–,–
O=c1c2ccccc2oc2cc(NCCCN3CCOCC3)ccc12,–,–,–,–,–,–
CC(=O)N1CCC2(CC1)C(C#N)=C(N)OC1=C2C(=O)CC(C)(C)C1,–,–,–,–,–,–
Cc1ccc(N(CC(=O)N2CCCC2)S(C)(=O)=O)cc1C,58,–,–,–,–,–
CCOc1cc(/C=N/NC(=O)c2cccnc2)ccc1O,–,–,–,–,–,–
CN(C)CCN=Cc1c(O)n(Cc2ccc3c(c2)OCO3)c(=S)[nH]c1=O,–,–,–,–,–,82
N#C/C(=C\Nc1ccccc1O)c1nc2ccccc2o1,–,–,–,–,–,452
O/N=C/c1cc2ccccc2n1Cc1ccccc1F,–,–,–,–,–,–
N[C@@H]1C[C@H]1c1ccccc1,·,·,–,–,–,44
CN(CCC#N)C(=O)CSc1nnc(-c2ccco2)n1N,51,–,–,–,–,–
Cn1c(=O)c(C(=O)NCCc2ccc(Cl)cc2)c(O)c2ccccc21,59,–,–,–,–,–
CCOC(=O)c1c(-c2ccc(F)cc2)csc1NC(=O)c1c(-c2ccccc2)noc1C,–,–,–,–,–,32
O=C(N/N=C\c1cc(Cl)ccc1O)c1ccc(S(=O)(=O)N2CCCCC2)cc1,64,–,–,–,–,–
Cc1c(Cc2c(Cl)cccc2Cl)c(=O)ccn1C(C)c1ccccc1 (stereo not drawn),–,·,–,–,–,52
Cc1cc(Cl)n2c(nc3cc(F)c(F)cc32)c1C#N,–,128,–,–,–,–
Cn1cnc([N+](=O)[O-])c1S(=O)(=O)Oc1ccc(Cl)cc1,·,·,–,–,–,233
CCNc1cc(O)ccc1C,·,·,–,·,–,77
Cc1ccc(-n2[nH]c(=O)c3cccnc32)cc1,–,–,–,–,–,–
Cc1ccc(C)c(S(=O)(=O)NC(C)C(=O)Nc2ccc(-c3nc4ccccc4s3)cc2)c1 (stereo not drawn),–,–,–,–,52,–

# Source: PubChem (several laboratories)
